Columns and labels:
Assay in all cases: PBM; 200 nM protein, PBS
Conditions in all cases: dsDNA, one strand shown
[1] = biological target: ALX1 (Homo sapiens, UniProt Q15699 118-204, L144V)
[2] = biological target: ALX3 (Homo sapiens, UniProt O95076 139-225, N203Q)
[3] = biological target: ALX1 (Homo sapiens, UniProt Q15699 118-204, L144R)
[4] = biological target: ALX3 (Homo sapiens, UniProt O95076 139-225)
[5] = biological target: ALX3 (Homo sapiens, UniProt O95076 139-225, L168Q)
[6] = biological target: ALX3 (Homo sapiens, UniProt O95076 139-225, L168V)
[7] = biological target: ALX1 (Homo sapiens, UniProt Q15699 118-204)
[8] = biological target: ALX3 (Homo sapiens, UniProt O95076 139-225, N203S)
[9] = biological target: NKX3-2 (Homo sapiens, UniProt P78367 192-278, P234S)
[10] = biological target: NKX3-2 (Homo sapiens, UniProt P78367 192-278)
[11] = biological target: MSX2 (Homo sapiens, UniProt P35548 130-214, R199I)
[12] = biological target: MSX2 (Homo sapiens, UniProt P35548 130-214)
[13] = biological target: MSX2 (Homo sapiens, UniProt P35548 130-214, F161Y)
[14] = biological target: VAX1 (Homo sapiens, UniProt Q5SQQ9 86-172)
[15] = biological target: VAX1 (Homo sapiens, UniProt Q5SQQ9 86-172, T142I)
[16] = biological target: VAX1 (Homo sapiens, UniProt Q5SQQ9 86-172, K157R)
[17] = biological target: HOXA4 (Homo sapiens, UniProt Q00056 201-287, W262F)
Chain of HOXA4 (Q00056 201-287 W262F): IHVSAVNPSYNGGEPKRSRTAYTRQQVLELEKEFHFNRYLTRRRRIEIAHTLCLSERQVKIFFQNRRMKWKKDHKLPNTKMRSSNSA

Chain of MSX2 (Homo sapiens, UniProt P35548 130-214, F161Y) (P35548 130-214 F161Y): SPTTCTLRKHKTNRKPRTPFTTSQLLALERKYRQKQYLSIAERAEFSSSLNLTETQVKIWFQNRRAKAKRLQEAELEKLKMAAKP
Chain of MSX2 (Homo sapiens, UniProt P35548 130-214) (P35548 130-214): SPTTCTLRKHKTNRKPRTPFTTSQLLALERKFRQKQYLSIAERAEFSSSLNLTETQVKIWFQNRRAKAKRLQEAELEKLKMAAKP
Chain of MSX2 (Homo sapiens, UniProt P35548 130-214, R199I) (P35548 130-214 R199I): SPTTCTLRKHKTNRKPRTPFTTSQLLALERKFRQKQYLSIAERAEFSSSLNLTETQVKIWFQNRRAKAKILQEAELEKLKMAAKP
Chain of ALX1 (Homo sapiens, UniProt Q15699 118-204) (Q15699 118-204): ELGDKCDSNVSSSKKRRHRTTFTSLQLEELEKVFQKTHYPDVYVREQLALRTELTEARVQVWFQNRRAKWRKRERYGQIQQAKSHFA
Chain of ALX3 (Homo sapiens, UniProt O95076 139-225, N203Q) (O95076 139-225 N203Q): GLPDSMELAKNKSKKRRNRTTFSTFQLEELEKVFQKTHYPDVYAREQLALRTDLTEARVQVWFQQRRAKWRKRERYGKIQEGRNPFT
Chain of ALX1 (Homo sapiens, UniProt Q15699 118-204, L144V) (Q15699 118-204 L144V): as the sequence (Q15699 118-204) above, with L27V counted along it
Chain of ALX1 (Homo sapiens, UniProt Q15699 118-204, L144R) (Q15699 118-204 L144R): as the sequence (Q15699 118-204) above, with L27R counted along it
Chain of ALX3 (Homo sapiens, UniProt O95076 139-225, N203S) (O95076 139-225 N203S): as the sequence (O95076 139-225 N203Q) above, with Q65S counted along it
Chain of VAX1 (Homo sapiens, UniProt Q5SQQ9 86-172, K157R) (Q5SQQ9 86-172 K157R): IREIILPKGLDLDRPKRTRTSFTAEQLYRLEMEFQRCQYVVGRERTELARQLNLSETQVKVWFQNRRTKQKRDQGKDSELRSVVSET
Chain of VAX1 (Homo sapiens, UniProt Q5SQQ9 86-172, T142I) (Q5SQQ9 86-172 T142I): as the sequence (Q5SQQ9 86-172 K157R) above, with T57I, R72K counted along it
Chain of ALX3 (Homo sapiens, UniProt O95076 139-225) (O95076 139-225): as the sequence (O95076 139-225 N203Q) above, with Q65N counted along it
Chain of ALX3 (Homo sapiens, UniProt O95076 139-225, L168Q) (O95076 139-225 L168Q): as the sequence (O95076 139-225 N203Q) above, with L30Q, Q65N counted along it
Chain of NKX3-2 (Homo sapiens, UniProt P78367 192-278) (P78367 192-278): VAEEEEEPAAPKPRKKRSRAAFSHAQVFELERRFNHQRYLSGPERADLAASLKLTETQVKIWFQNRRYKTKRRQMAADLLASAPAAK
Chain of VAX1 (Homo sapiens, UniProt Q5SQQ9 86-172) (Q5SQQ9 86-172): as the sequence (Q5SQQ9 86-172 K157R) above, with R72K counted along it
Chain of ALX3 (Homo sapiens, UniProt O95076 139-225, L168V) (O95076 139-225 L168V): as the sequence (O95076 139-225 N203Q) above, with L30V, Q65N counted along it
Chain of NKX3-2 (Homo sapiens, UniProt P78367 192-278, P234S) (P78367 192-278 P234S): as the sequence (P78367 192-278) above, with P43S counted along it

For CCGGGCCG, the binding signal [1] was 6.6 upbm affinity estimate (log intensity, higher = more binding, comparable within an allelic series), the binding signal [2] was 7.72 upbm affinity estimate (log intensity, higher = more binding, comparable within an allelic series) and the binding signal [3] was 6.56 upbm affinity estimate (log intensity, higher = more binding, comparable within an allelic series). For the same sequence, the binding signal [4] was 7.76 upbm affinity estimate (log intensity, higher = more binding, comparable within an allelic series), the binding signal [5] was 7.74 upbm affinity estimate (log intensity, higher = more binding, comparable within an allelic series) and the binding signal [6] was 7.65 upbm affinity estimate (log intensity, higher = more binding, comparable within an allelic series). For the same sequence, the binding signal [7] was 6.37 upbm affinity estimate (log intensity, higher = more binding, comparable within an allelic series) and the binding signal [8] was 7.67 upbm affinity estimate (log intensity, higher = more binding, comparable within an allelic series).

With CCGGGGAG the binding signal [1] was 6.03 upbm affinity estimate (log intensity, higher = more binding, comparable within an allelic series), the binding signal [3] was 6.12 upbm affinity estimate (log intensity, higher = more binding, comparable within an allelic series) and the binding signal [9] was 10.5 upbm affinity estimate (log intensity, higher = more binding, comparable within an allelic series). The binding signal [7] was 5.94 upbm affinity estimate (log intensity, higher = more binding, comparable within an allelic series) and the binding signal [10] was 10.5 upbm affinity estimate (log intensity, higher = more binding, comparable within an allelic series).

In the case of CTAGCTGC, the binding signal [1] is reported as 6.42 upbm affinity estimate (log intensity, higher = more binding, comparable within an allelic series), the binding signal [3] is reported as 6.45 upbm affinity estimate (log intensity, higher = more binding, comparable within an allelic series) and the binding signal [7] is reported as 6.31 upbm affinity estimate (log intensity, higher = more binding, comparable within an allelic series).

With GAGGAAGC the binding signal [11] was 9.59 upbm affinity estimate (log intensity, higher = more binding, comparable within an allelic series), the binding signal [12] was 9.52 upbm affinity estimate (log intensity, higher = more binding, comparable within an allelic series) and the binding signal [13] was 9.52 upbm affinity estimate (log intensity, higher = more binding, comparable within an allelic series).

In the case of ATACATAA, the binding signal [11] is reported as 11 upbm affinity estimate (log intensity, higher = more binding, comparable within an allelic series), the binding signal [12] is reported as 11.6 upbm affinity estimate (log intensity, higher = more binding, comparable within an allelic series) and the binding signal [13] is reported as 11.4 upbm affinity estimate (log intensity, higher = more binding, comparable within an allelic series).

For CGCCGACC, the binding signal [11] was 9.46 upbm affinity estimate (log intensity, higher = more binding, comparable within an allelic series), the binding signal [12] was 9.28 upbm affinity estimate (log intensity, higher = more binding, comparable within an allelic series) and the binding signal [13] was 9.4 upbm affinity estimate (log intensity, higher = more binding, comparable within an allelic series). For the same sequence, the binding signal [9] was 10.4 upbm affinity estimate (log intensity, higher = more binding, comparable within an allelic series) and the binding signal [10] was 10.4 upbm affinity estimate (log intensity, higher = more binding, comparable within an allelic series).

GGACGGCC was tested, and the binding signal [1] was 6.43 upbm affinity estimate (log intensity, higher = more binding, comparable within an allelic series), the binding signal [3] was 6.53 upbm affinity estimate (log intensity, higher = more binding, comparable within an allelic series) and the binding signal [7] was 6.53 upbm affinity estimate (log intensity, higher = more binding, comparable within an allelic series).

In the case of ACTTTAAA, the binding signal [1] is reported as 8.62 upbm affinity estimate (log intensity, higher = more binding, comparable within an allelic series), the binding signal [3] is reported as 8.74 upbm affinity estimate (log intensity, higher = more binding, comparable within an allelic series) and the binding signal [7] is reported as 8.8 upbm affinity estimate (log intensity, higher = more binding, comparable within an allelic series).

With AGGCCGGG the binding signal [1] was 6.61 upbm affinity estimate (log intensity, higher = more binding, comparable within an allelic series), the binding signal [3] was 6.52 upbm affinity estimate (log intensity, higher = more binding, comparable within an allelic series) and the binding signal [14] was 6.99 upbm affinity estimate (log intensity, higher = more binding, comparable within an allelic series). The binding signal [15] was 7.01 upbm affinity estimate (log intensity, higher = more binding, comparable within an allelic series), the binding signal [7] was 6.54 upbm affinity estimate (log intensity, higher = more binding, comparable within an allelic series) and the binding signal [16] was 7.01 upbm affinity estimate (log intensity, higher = more binding, comparable within an allelic series).

CGGCGGCA was tested, and the binding signal [11] was 9.49 upbm affinity estimate (log intensity, higher = more binding, comparable within an allelic series), the binding signal [12] was 9.38 upbm affinity estimate (log intensity, higher = more binding, comparable within an allelic series) and the binding signal [13] was 9.41 upbm affinity estimate (log intensity, higher = more binding, comparable within an allelic series).

In the case of ATTAAGAA, the binding signal [11] is reported as 11.3 upbm affinity estimate (log intensity, higher = more binding, comparable within an allelic series), the binding signal [12] is reported as 12 upbm affinity estimate (log intensity, higher = more binding, comparable within an allelic series) and the binding signal [13] is reported as 11.7 upbm affinity estimate (log intensity, higher = more binding, comparable within an allelic series).

In the case of CCTTGCCG, the binding signal [1] is reported as 6.69 upbm affinity estimate (log intensity, higher = more binding, comparable within an allelic series), the binding signal [3] is reported as 6.58 upbm affinity estimate (log intensity, higher = more binding, comparable within an allelic series) and the binding signal [7] is reported as 6.55 upbm affinity estimate (log intensity, higher = more binding, comparable within an allelic series).

CATTTTGA was tested, and the binding signal [11] was 10.3 upbm affinity estimate (log intensity, higher = more binding, comparable within an allelic series), the binding signal [12] was 10.6 upbm affinity estimate (log intensity, higher = more binding, comparable within an allelic series) and the binding signal [13] was 10.5 upbm affinity estimate (log intensity, higher = more binding, comparable within an allelic series).

With AGAGCGCC the binding signal [1] was 6.46 upbm affinity estimate (log intensity, higher = more binding, comparable within an allelic series), the binding signal [2] was 7.79 upbm affinity estimate (log intensity, higher = more binding, comparable within an allelic series) and the binding signal [3] was 6.49 upbm affinity estimate (log intensity, higher = more binding, comparable within an allelic series). For the same sequence, the binding signal [4] was 7.87 upbm affinity estimate (log intensity, higher = more binding, comparable within an allelic series), the binding signal [5] was 7.76 upbm affinity estimate (log intensity, higher = more binding, comparable within an allelic series) and the binding signal [6] was 7.79 upbm affinity estimate (log intensity, higher = more binding, comparable within an allelic series). The binding signal [7] was 6.45 upbm affinity estimate (log intensity, higher = more binding, comparable within an allelic series) and the binding signal [8] was 7.78 upbm affinity estimate (log intensity, higher = more binding, comparable within an allelic series).

AGGGGGAG was tested, and the binding signal [11] was 9.43 upbm affinity estimate (log intensity, higher = more binding, comparable within an allelic series), the binding signal [12] was 9.52 upbm affinity estimate (log intensity, higher = more binding, comparable within an allelic series) and the binding signal [13] was 9.49 upbm affinity estimate (log intensity, higher = more binding, comparable within an allelic series).

In the case of AATGAATG, the binding signal [1] is reported as 9.18 upbm affinity estimate (log intensity, higher = more binding, comparable within an allelic series), the binding signal [3] is reported as 9 upbm affinity estimate (log intensity, higher = more binding, comparable within an allelic series) and the binding signal [7] is reported as 9.33 upbm affinity estimate (log intensity, higher = more binding, comparable within an allelic series).

With GATGTTTA the binding signal [11] was 10.5 upbm affinity estimate (log intensity, higher = more binding, comparable within an allelic series), the binding signal [12] was 10.9 upbm affinity estimate (log intensity, higher = more binding, comparable within an allelic series) and the binding signal [13] was 10.8 upbm affinity estimate (log intensity, higher = more binding, comparable within an allelic series).

For CAGCGAGA, the binding signal [1] was 6.61 upbm affinity estimate (log intensity, higher = more binding, comparable within an allelic series), the binding signal [3] was 6.49 upbm affinity estimate (log intensity, higher = more binding, comparable within an allelic series) and the binding signal [7] was 6.63 upbm affinity estimate (log intensity, higher = more binding, comparable within an allelic series).

For CATACTAA, the binding signal [11] was 10.4 upbm affinity estimate (log intensity, higher = more binding, comparable within an allelic series), the binding signal [12] was 10.7 upbm affinity estimate (log intensity, higher = more binding, comparable within an allelic series) and the binding signal [13] was 10.6 upbm affinity estimate (log intensity, higher = more binding, comparable within an allelic series).

In the case of AATTTTTA, the binding signal [11] is reported as 11.1 upbm affinity estimate (log intensity, higher = more binding, comparable within an allelic series), the binding signal [12] is reported as 11.9 upbm affinity estimate (log intensity, higher = more binding, comparable within an allelic series) and the binding signal [13] is reported as 11.6 upbm affinity estimate (log intensity, higher = more binding, comparable within an allelic series).

CTAATGAA was tested, and the binding signal [1] was 10.6 upbm affinity estimate (log intensity, higher = more binding, comparable within an allelic series), the binding signal [3] was 10.2 upbm affinity estimate (log intensity, higher = more binding, comparable within an allelic series) and the binding signal [14] was 12.7 upbm affinity estimate (log intensity, higher = more binding, comparable within an allelic series). For the same sequence, the binding signal [15] was 12.4 upbm affinity estimate (log intensity, higher = more binding, comparable within an allelic series), the binding signal [7] was 11.1 upbm affinity estimate (log intensity, higher = more binding, comparable within an allelic series) and the binding signal [17] was 11.5 upbm affinity estimate (log intensity, higher = more binding, comparable within an allelic series). For the same sequence, the binding signal [16] was 12.4 upbm affinity estimate (log intensity, higher = more binding, comparable within an allelic series).

For ATTAAGCA, the binding signal [1] was 10.2 upbm affinity estimate (log intensity, higher = more binding, comparable within an allelic series), the binding signal [3] was 9.85 upbm affinity estimate (log intensity, higher = more binding, comparable within an allelic series) and the binding signal [7] was 10.5 upbm affinity estimate (log intensity, higher = more binding, comparable within an allelic series).

AATATTTA was tested, and the binding signal [1] was 9.37 upbm affinity estimate (log intensity, higher = more binding, comparable within an allelic series), the binding signal [3] was 9.47 upbm affinity estimate (log intensity, higher = more binding, comparable within an allelic series) and the binding signal [7] was 9.54 upbm affinity estimate (log intensity, higher = more binding, comparable within an allelic series).

In the case of ATTATAAC, the binding signal [1] is reported as 10.3 upbm affinity estimate (log intensity, higher = more binding, comparable within an allelic series), the binding signal [2] is reported as 8.52 upbm affinity estimate (log intensity, higher = more binding, comparable within an allelic series) and the binding signal [3] is reported as 9.95 upbm affinity estimate (log intensity, higher = more binding, comparable within an allelic series). For the same sequence, the binding signal [7] was 10.6 upbm affinity estimate (log intensity, higher = more binding, comparable within an allelic series).

In the case of ACCCGCTC, the binding signal [1] is reported as 6.49 upbm affinity estimate (log intensity, higher = more binding, comparable within an allelic series), the binding signal [3] is reported as 6.49 upbm affinity estimate (log intensity, higher = more binding, comparable within an allelic series) and the binding signal [7] is reported as 6.43 upbm affinity estimate (log intensity, higher = more binding, comparable within an allelic series).

For AAAAATGT, the binding signal [1] was 8.02 upbm affinity estimate (log intensity, higher = more binding, comparable within an allelic series), the binding signal [3] was 8.01 upbm affinity estimate (log intensity, higher = more binding, comparable within an allelic series) and the binding signal [7] was 8.15 upbm affinity estimate (log intensity, higher = more binding, comparable within an allelic series).

For CCAGCGGC, the binding signal [1] was 6.38 upbm affinity estimate (log intensity, higher = more binding, comparable within an allelic series), the binding signal [3] was 6.67 upbm affinity estimate (log intensity, higher = more binding, comparable within an allelic series) and the binding signal [7] was 6.48 upbm affinity estimate (log intensity, higher = more binding, comparable within an allelic series).

For CAGACTGG, the binding signal [1] was 6.33 upbm affinity estimate (log intensity, higher = more binding, comparable within an allelic series), the binding signal [3] was 6.4 upbm affinity estimate (log intensity, higher = more binding, comparable within an allelic series) and the binding signal [7] was 6.39 upbm affinity estimate (log intensity, higher = more binding, comparable within an allelic series).

With CCGAGAGC the binding signal [1] was 6.61 upbm affinity estimate (log intensity, higher = more binding, comparable within an allelic series), the binding signal [3] was 6.63 upbm affinity estimate (log intensity, higher = more binding, comparable within an allelic series) and the binding signal [7] was 6.63 upbm affinity estimate (log intensity, higher = more binding, comparable within an allelic series).

For ATTTATCG, the binding signal [1] was 8.96 upbm affinity estimate (log intensity, higher = more binding, comparable within an allelic series), the binding signal [3] was 8.71 upbm affinity estimate (log intensity, higher = more binding, comparable within an allelic series) and the binding signal [7] was 9.21 upbm affinity estimate (log intensity, higher = more binding, comparable within an allelic series).

Source: article PMC11006913
